In article PMC5700166:
Substitutions are numbered along the chain they refer to.

Legend:
Experiment in all cases: protein-binding microarray (PBM); PBM: ~300 nM protein, 6 mM HEPES pH 7.8, 80 mM KCl, 0.5 mM EDTA, 0.5 mM EGTA, 6% glycerol, 35 ng/ul poly-dIdC, 1% milk, 1 h, room temperature; Ap Aiptasia and Nv Nematostella (sea anemones) / Co Capsaspora / Aq Amphimedon (sponge) / Dm Drosophila / Hu human; RHD is the Rel homology domain; high values mean tight binding
Settings in all cases: dsDNA, one strand shown
[1] = target: T1, GST-Ap-NF-kB RHD (Exaiptasia pallida (Aiptasia), UniProt A0A913YAJ5 2-422)
T1 sequence: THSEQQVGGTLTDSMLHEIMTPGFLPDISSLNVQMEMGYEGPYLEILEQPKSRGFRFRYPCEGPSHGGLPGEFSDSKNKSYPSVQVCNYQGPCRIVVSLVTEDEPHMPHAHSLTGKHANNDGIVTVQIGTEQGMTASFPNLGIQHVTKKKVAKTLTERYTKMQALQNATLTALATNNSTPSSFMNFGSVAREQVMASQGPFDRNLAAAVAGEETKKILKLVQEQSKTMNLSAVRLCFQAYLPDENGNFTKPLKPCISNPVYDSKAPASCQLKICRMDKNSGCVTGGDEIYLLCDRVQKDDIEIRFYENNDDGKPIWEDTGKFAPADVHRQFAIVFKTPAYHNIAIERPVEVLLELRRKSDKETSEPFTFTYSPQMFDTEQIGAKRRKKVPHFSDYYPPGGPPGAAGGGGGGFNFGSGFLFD

[2] = target: T2, GST-Nv-NF-kB (Cys allele) (Nematostella vectensis, UniProt E5G601 2-411)
T2 sequence: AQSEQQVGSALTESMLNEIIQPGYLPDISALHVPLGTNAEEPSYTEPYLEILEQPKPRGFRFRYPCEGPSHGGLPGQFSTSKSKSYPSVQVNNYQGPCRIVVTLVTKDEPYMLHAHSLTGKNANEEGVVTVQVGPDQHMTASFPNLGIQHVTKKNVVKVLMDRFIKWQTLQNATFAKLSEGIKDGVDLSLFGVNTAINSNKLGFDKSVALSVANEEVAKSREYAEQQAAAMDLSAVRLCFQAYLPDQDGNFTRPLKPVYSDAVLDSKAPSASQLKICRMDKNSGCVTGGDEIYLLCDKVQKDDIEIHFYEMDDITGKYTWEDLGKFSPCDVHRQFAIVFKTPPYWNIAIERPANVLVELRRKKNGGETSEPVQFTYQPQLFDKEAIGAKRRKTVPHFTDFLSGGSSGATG

[3] = target: T3, GST-Nv-NF-kB (Ser allele) (Nematostella vectensis, UniProt A7UNT2 2-411)
T3 sequence: T2 sequence with Q21R, C66S, S207N, E215Q, V217A, E225K, A268E, D399E

[4] = target: T4, GST-Co-NF-kB (Capsaspora owczarzaki, UniProt F1ARL5 200-546)
T4 sequence: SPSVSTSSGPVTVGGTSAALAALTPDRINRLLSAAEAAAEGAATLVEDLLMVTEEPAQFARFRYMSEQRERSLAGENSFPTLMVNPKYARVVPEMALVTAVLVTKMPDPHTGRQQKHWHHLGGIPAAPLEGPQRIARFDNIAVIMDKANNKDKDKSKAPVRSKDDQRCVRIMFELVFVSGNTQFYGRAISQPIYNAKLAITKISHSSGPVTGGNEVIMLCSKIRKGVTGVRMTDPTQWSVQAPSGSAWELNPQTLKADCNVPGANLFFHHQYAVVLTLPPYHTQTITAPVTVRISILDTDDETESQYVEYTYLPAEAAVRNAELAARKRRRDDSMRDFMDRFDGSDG

[5] = target: T5, GST-Dm-Relish (Drosophila melanogaster, UniProt Q94527 99-473)
T5 sequence: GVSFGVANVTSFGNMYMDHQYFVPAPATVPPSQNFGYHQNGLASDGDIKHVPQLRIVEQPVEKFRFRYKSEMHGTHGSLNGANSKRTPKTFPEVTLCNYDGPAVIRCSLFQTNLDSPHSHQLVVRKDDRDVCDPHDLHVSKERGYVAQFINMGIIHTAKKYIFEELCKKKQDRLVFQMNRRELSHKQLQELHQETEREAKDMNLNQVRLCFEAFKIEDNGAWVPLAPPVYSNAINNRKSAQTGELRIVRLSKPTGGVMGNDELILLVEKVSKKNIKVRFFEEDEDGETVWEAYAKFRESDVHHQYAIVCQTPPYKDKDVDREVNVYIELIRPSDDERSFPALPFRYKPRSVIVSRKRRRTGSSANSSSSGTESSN

[6] = target: T6, GST-Aq-NF-kB (Amphimedon queenslandica, UniProt A9Y5G7 2-389)
T6 sequence: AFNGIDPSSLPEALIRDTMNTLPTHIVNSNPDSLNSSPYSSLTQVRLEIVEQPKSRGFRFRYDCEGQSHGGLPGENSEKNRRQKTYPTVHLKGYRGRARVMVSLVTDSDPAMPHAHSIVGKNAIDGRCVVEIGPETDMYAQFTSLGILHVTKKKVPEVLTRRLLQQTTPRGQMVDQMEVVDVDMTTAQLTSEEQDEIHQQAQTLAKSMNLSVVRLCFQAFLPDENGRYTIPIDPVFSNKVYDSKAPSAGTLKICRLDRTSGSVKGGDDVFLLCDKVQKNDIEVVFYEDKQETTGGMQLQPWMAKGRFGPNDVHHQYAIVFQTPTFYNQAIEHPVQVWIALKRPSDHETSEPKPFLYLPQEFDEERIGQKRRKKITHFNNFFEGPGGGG

[7] = target: GST-Hu-p50 (Homo sapiens, UniProt P19838 7-356)
Chain of GST-Hu-p50 (P19838 7-356): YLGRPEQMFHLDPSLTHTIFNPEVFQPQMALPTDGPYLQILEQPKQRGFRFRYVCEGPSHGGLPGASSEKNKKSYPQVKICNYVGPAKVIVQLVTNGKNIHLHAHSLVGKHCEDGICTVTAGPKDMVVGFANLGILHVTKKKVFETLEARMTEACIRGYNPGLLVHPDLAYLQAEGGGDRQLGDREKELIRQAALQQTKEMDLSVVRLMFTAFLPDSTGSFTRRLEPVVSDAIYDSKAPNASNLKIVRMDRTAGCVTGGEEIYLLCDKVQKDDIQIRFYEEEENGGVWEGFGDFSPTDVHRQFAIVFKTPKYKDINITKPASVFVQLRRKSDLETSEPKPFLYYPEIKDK

| Sequence | binding signal [1] [z-score] | binding signal [2] [z-score] | binding signal [3] [z-score] | binding signal [4] [z-score] | binding signal [5] [z-score] | binding signal [6] [z-score] | binding signal [7] [z-score] |
| --- | --- | --- | --- | --- | --- | --- | --- |
| CCGATTAACATCAGGGGTATTTATGATGTTAATCGGGTCTTGATTCGCTTGACGCTGCTG | 5.75 | 5.26 | 5.54 | 4.66 | 3.79 | 5.15 | 5.56 |
| CCGATTAACATCAACGGATTCCCTGATGTTAATCGGGTCTTGATTCGCTTGACGCTGCTG | 2.31 | 3.57 | 3.98 | 2.89 | 5.42 | 2.97 | 1.77 |
| CCGATTAACATCAAATACTCCCCTGATGTTAATCGGGTCTTGATTCGCTTGACGCTGCTG | 6.1 | 5.48 | 6.09 | 6.89 | 3.34 | 5.29 | 4.01 |
| CCGATTAACATCACTAGTCCCCCTGATGTTAATCGGGTCTTGATTCGCTTGACGCTGCTG | 4.7 | 3.39 | 3.45 | 3.98 | 2.58 | 3.81 | 3.46 |
| CCGATTAACATCAAGTTCCCCCCTGATGTTAATCGGGTCTTGATTCGCTTGACGCTGCTG | 7.37 | 6.39 | 7.26 | 10.1 | 6.95 | 6.03 | 6.13 |
| CCGATTAACATCAGGGGAAGACCTGATGTTAATCGGGTCTTGATTCGCTTGACGCTGCTG | 5.91 | 7.98 | 6.51 | 5.23 | 8.75 | 7.72 | 4.98 |
| CCGATTAACATCAATACTCCCCCTGATGTTAATCGGGTCTTGATTCGCTTGACGCTGCTG | 6.61 | 5.41 | 6.73 | 8.03 | 3.95 | 4.97 | 6.4 |
| CCGATTAACATCAGGGGAAATACTGATGTTAATCGGGTCTTGATTCGCTTGACGCTGCTG | 7.87 | 8.59 | 11 | 8.2 | 9.53 | 7.18 | 6.88 |
| CCGATTAACATCAGGGGGGACTATGATGTTAATCGGGTCTTGATTCGCTTGACGCTGCTG | 5.46 | 5.17 | 4.88 | 5.47 | 4.09 | 4.64 | 3.99 |
| CCGATTAACATCACCTTTTCCCCTGATGTTAATCGGGTCTTGATTCGCTTGACGCTGCTG | 6.24 | 6.89 | 8.88 | 8.71 | 2.77 | 4.69 | 5.94 |
| CCGATTAACATCAAAACCCCCCTTGATGTTAATCGGGTCTTGATTCGCTTGACGCTGCTG | 8.76 | 7.32 | 7.84 | 3.85 | 10.5 | 8.03 | 7 |
| CCGATTAACATCAGAATTCCCCATGATGTTAATCGGGTCTTGATTCGCTTGACGCTGCTG | 8.83 | 10.3 | 9.9 | 7.04 | 6.72 | 6.99 | 6.62 |
| CCGATTAACATCAAGGGAATGCCTGATGTTAATCGGGTCTTGATTCGCTTGACGCTGCTG | 2.72 | 3.58 | 2.83 | 1.06 | 2.97 | 4.2 | 1.87 |
| CCGATTAACATCAGGGGAATTTATGATGTTAATCGGGTCTTGATTCGCTTGACGCTGCTG | 9.91 | 11.9 | 12.9 | 8.16 | 9.13 | 8.72 | 7.75 |
| CCGATTAACATCACAGAATTCCCTGATGTTAATCGGGTCTTGATTCGCTTGACGCTGCTG | 5.09 | 6.44 | 6.81 | 3.6 | 4.28 | 5.42 | 4.93 |
| CCGATTAACATCAAATTTCCCGGTGATGTTAATCGGGTCTTGATTCGCTTGACGCTGCTG | 4.14 | 4.99 | 4.8 | 6.34 | 3.56 | 4.88 | 4.39 |
| CCGATTAACATCAGGGGGATCTATGATGTTAATCGGGTCTTGATTCGCTTGACGCTGCTG | 6.31 | 5.52 | 6.98 | 4.28 | 5.1 | 4.5 | 5.83 |
| CCGATTAACATCAGGGGACTTTATGATGTTAATCGGGTCTTGATTCGCTTGACGCTGCTG | 7.86 | 8.29 | 7.92 | 3.64 | 8.18 | 7.13 | 6.72 |
| CCGATTAACATCAACAAATCCCCTGATGTTAATCGGGTCTTGATTCGCTTGACGCTGCTG | 7.43 | 7.95 | 10.9 | 4.14 | 6.61 | 5.53 | 7.22 |
| CCGATTAACATCAAACTCCCCCTTGATGTTAATCGGGTCTTGATTCGCTTGACGCTGCTG | 8.05 | 6.74 | 8.38 | 6.26 | 6.54 | 6.59 | 7.29 |
| CCGATTAACATCAGGGGATTCTATGATGTTAATCGGGTCTTGATTCGCTTGACGCTGCTG | 8.9 | 9.25 | 11.1 | 3.26 | 7.72 | 6.2 | 6.98 |
| CCGATTAACATCAGGAATTTCCCTGATGTTAATCGGGTCTTGATTCGCTTGACGCTGCTG | 6.77 | 10.1 | 6.94 | 4.93 | 5.72 | 10.8 | 6.03 |
| CCGATTAACATCAGGGGGAAGTATGATGTTAATCGGGTCTTGATTCGCTTGACGCTGCTG | 5.44 | 6.23 | 7.96 | 8.17 | 5.72 | 5.16 | 5.57 |
| CCGATTAACATCAGGGGACTTACTGATGTTAATCGGGTCTTGATTCGCTTGACGCTGCTG | 5.97 | 5.56 | 5.43 | 2.17 | 8.32 | 5.66 | 5.68 |
